HGIII-sPLA2 inh – Inhibits HGIII-sPLA2 liposome hydrolysis, primary screen | Q9NZ20 | QFRET BODIPY PC-A2 liposome hydrolysis, fluorescence | inhibition, % at 12.2 µM | hit rate 0.56% among 370,000;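 active = inhibition above mean plus 3 SD of compounds lying within the high and low control bounds, cut at about 19% in these data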
Neddylation inh – blocks human cullin neddylation. TR-FRET cullin neddylation, biochemical. inhibition, % at 25 µM. hit rate 0.58% among 360,000. AID 651699; in the data active = inhibition above about 36%
DAGLB inh – diacylglycerol lipase beta (human) inhibition. HEK293T DAGLB membrane lysate, EnzChek fluorogenic substrate. inhibition, % at 5.17 µM. hit rate 0.059% among 340,000. AID 504411; in the data active = inhibition above about 34%
Target sequence (Q8NCG7 whole entry, looked up): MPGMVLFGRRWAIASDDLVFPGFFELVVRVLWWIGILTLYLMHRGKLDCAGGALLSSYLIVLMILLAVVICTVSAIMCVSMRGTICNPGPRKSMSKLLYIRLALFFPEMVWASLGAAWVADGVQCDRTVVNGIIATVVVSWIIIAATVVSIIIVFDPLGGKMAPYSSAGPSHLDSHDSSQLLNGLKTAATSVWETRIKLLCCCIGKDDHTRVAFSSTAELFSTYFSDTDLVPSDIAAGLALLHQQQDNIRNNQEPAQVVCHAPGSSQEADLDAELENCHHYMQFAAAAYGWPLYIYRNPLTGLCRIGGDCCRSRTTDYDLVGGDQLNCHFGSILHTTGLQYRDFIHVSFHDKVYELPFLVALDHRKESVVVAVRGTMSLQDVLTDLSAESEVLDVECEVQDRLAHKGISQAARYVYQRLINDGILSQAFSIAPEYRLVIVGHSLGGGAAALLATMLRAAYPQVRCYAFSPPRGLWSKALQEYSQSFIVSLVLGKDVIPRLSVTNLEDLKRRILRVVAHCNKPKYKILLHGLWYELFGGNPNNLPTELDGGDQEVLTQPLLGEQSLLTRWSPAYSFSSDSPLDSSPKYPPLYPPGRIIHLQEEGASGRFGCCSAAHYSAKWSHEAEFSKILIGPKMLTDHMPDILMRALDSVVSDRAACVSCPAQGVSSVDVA
ARNT TACC3 PPI – ARNT/TACC3 interaction disruption | AlphaScreen His-ARNT PAS-B/GST-TACC3 binding, luminescence; TACC3 fragment carries E629A point mutation | inhibition, % at 9.99 µM | hit rate 0.66% among 390,000 | AID 623870;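 active = mean inhibition of replicates at least 50% and at least half of replicates each reaching 50%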
NadD block – inhibitors of Staphylococcus aureus NadD; purified NadD enzyme, colorimetric absorbance read-out; inhibition, % at 20 µM; hit rate 0.78% among 360,000; in the data active = inhibition above about 26%
hGIII sPLA2 conf – human GIII-sPLA2 inhibition, confirmation; shares compounds with HGIII-sPLA2 inh; recombinant hGIII-sPLA2, BODIPY PC-A2 QFRET fluorescence; inhibition, % at 12.2 µM; hit rate 34% among 2,000; AID 743280;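 active = mean inhibition across triplicates above the hit cutoff set in the earlier primary screen, cut at about 19% in these data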
535nm interf – counter-screen for HGIII-sPLA2 inhibitors: 535nm fluorescence interference | shares compounds with HGIII-sPLA2 inh | BODIPY FL product fluorescence interference, QFRET | inhibition, % at 12.2 µM | hit rate 8.5% among 2,000 | AID 743282;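 active = average inhibition above the solvent-only control mean plus 3 SD, cut at about 6% in these data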
535nm interf DR – 535nm optical interference dose response, HGIII-sPLA2 counter-screen | 240 tested, under 10 active | shares compounds with HGIII-sPLA2 inh | IC50, µM | BODIPY FL product fluorescence interference, cell-free;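 active = IC50 at or below 10 µM; inactive = IC50 above 10 µM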
Numbers stand for hits; i = inactive; nt = no result given. This is a sample that favours compounds with a hit; in the whole collection about 2% have one here.

SMILES	HGIII-sPLA2 inh	Neddylation inh	DAGLB inh	ARNT TACC3 PPI	NadD block	hGIII sPLA2 conf	535nm interf	others
CN(C)Cc1cn(CC[C@@H]2CC[C@@H](N)[C@H](CO)O2)nn1	nt	nt	nt	i	nt	nt	nt
Cc1nc2ccccn2c1C(=O)N=Nc1c(O)n(CCC(C)C)c2ccccc12	22	i	i	nt	i	i	i
O=[N+]([O-])c1ccc(NNS(=O)(=O)c2cc(Cl)ccc2Cl)nc1	23	i	i	i	i	48	72
CC(NC(=O)Cc1ccccc1[N+](=O)[O-])c1ccccc1 (configuration not stated)	23	nt	nt	nt	nt	i	i
O=C(N/N=C/c1cccnc1)c1ccccc1[N+](=O)[O-]	19	i	i	i	i	i	i
O=c1n(-c2ccccc2)c(=O)n2n1CC(COc1ccccc1)=C1[C@@H](c3ccccc3)OB(O)C[C@@H]12	nt	nt	nt	i	nt	nt	nt
CCOC(=S)SCC(=O)Nc1ncc(C)s1	20	i	i	i	i	i	i
O=C(NCCN1CCOCC1)c1cc(Sc2ccccc2Cl)nc2ccccc12	19.2	nt	nt	nt	nt	i	i
CNC(=O)C[C@H]1CC[C@@H]2[C@@H](COc3ccc(NC(=O)c4ccccc4Cl)cc3C(=O)N2C)O1	nt	nt	nt	i	nt	nt	nt
Cc1cccc(CSc2[nH]c(=O)ncc2C)c1	i	i	i	i	i	nt	nt
O=C(Nc1ccc(Cl)c(Cl)c1)c1ccccc1	i	i	i	i	i	nt	nt
CN(C(=O)Nc1ccc(Cl)c(Cl)c1)c1ccccc1C(=O)O	21.4	i	i	i	i	i	i
NC(N)=NS(=O)(=O)c1ccc(NC(=S)NC(=O)/C=C/c2ccc(F)cc2)cc1	22.1	i	i	i	i	i	i
CCCNC(=S)N(Cc1ccccc1)Cc1nc2ccccc2c(=O)[nH]1	22.0	i	i	i	i	i	i
Cc1ccc(S(=O)(=O)N[C@@H]2CC[C@@H](CCNC(=O)CN3CCOCC3)O[C@@H]2CO)cc1	nt	nt	nt	i	nt	nt	nt
C[C@@H]1CN([C@H](C)CO)C(=O)c2cccc(NS(=O)(=O)c3cn(C)cn3)c2O[C@H]1CN(C)C(=O)NC1CCCCC1	nt	nt	nt	i	nt	nt	nt
CCCCCNC(=O)C(c1cccc2ccccc12)n1c(=O)c(-c2ccco2)nc2ccccc21 (configuration not stated)	22	i	nt	nt	nt	i	i
CC[C@]12c3[nH]c4cc(-c5ccco5)ccc4c3CCN1C(=O)[C@@H](CC(=O)NCC13CC4CC(CC(C4)C1)C3)C[C@@H]2C(=O)N1CCN(C(=O)C2CC2)CC1	i	nt	i	i	i	nt	nt
O=C(CSc1ccccc1)NNC(=O)c1ccccc1O	20	i	i	i	i	i	i
Cc1nnsc1C(=O)N/N=C/c1ccc2ccccc2c1O	37.7	i	i	i	i	21.0	i
O=C(c1ccc(F)cc1)N1C[C@@H]2[C@H](c3ccccc31)[C@@H](CO)N2Cc1ccc2c(c1)OCO2	nt	nt	nt	i	nt	nt	nt
Cc1c(Cl)c(C(=O)NNC(=S)Nc2ccc(F)cc2)nn1C	33.7	i	i	i	i	40.6	i	535nm interf DR=i
CO[C@@H]1CN(C)C(=O)c2ccc(NS(C)(=O)=O)cc2OC[C@@H](C)NC[C@H]1C	nt	nt	nt	i	nt	nt	nt
Cc1ccc2cc(CCNC(=O)c3cccc([N+](=O)[O-])c3)c(=O)[nH]c2c1C	22	i	i	i	i	i	i
COc1ccc2c(c1)C(=O)C(=O)N2CC1COc2ccccc2O1 (configuration not stated)	20	i	i	i	i	25	i
SMILES	HGIII-sPLA2 inh	Neddylation inh	DAGLB inh	ARNT TACC3 PPI	NadD block	hGIII sPLA2 conf	535nm interf	others
COc1ccc(N2CSC3=C(C#N)C(c4cccs4)CC(=O)N3C2)cc1 (configuration not stated)	i	i	i	i	i	nt	nt
O=C1C=CC(=O)N1c1ccc2c(c1)C(NC(=O)C(F)(F)F)c1ccccc1-2 (configuration not stated)	19	i	i	nt	i	i	i
CN1/C(=C\C(=O)Nc2ccc(F)cc2)C(C)(C)c2ccccc21	30.6	i	i	i	i	28.0	i	535nm interf DR=i
C=CCN1C=C/C(=C\C=C(C#N)C#N)c2ccccc21	27.6	i	i	i	i	48.3	13.2
CCCCC(=O)Oc1cc(C)[nH]c(=O)c1[N+](=O)[O-]	21	i	i	i	i	i	i
O=S(=O)(N[C@H]1CC[C@H](CCn2cc(-c3cccc(F)c3)nn2)O[C@H]1CO)c1ccccc1	nt	nt	nt	i	nt	nt	nt
CCOc1ccccc1Nc1nc(N)nc(CSc2nccc(C)n2)n1	i	i	i	i	i	nt	nt
N[C@@H]1CC[C@@H](CCn2cc(-c3cccc(F)c3)nn2)O[C@H]1CO	nt	nt	nt	i	nt	nt	nt
Cc1ccc(S(=O)(=O)Oc2ccc3c(c2)O/C(=C\c2cccnc2)C3=O)cc1	nt	i	i	i	i	nt	nt
C[C@@H]1CN([C@@H](C)CO)C(=O)c2cc(NS(=O)(=O)c3ccc(F)cc3)ccc2O[C@@H](C)CCCCO[C@H]1CN(C)C	nt	nt	nt	i	nt	nt	nt
Cc1cccc(NC(=S)NC2CC3CCC(C2)N3Cc2ccco2)c1C (configuration not stated)	i	i	i	i	i	nt	nt
O=C(CCSCCc1ccccn1)Nc1cc(F)ccc1F	19	i	i	i	i	i	i
N=c1c(-c2nc3ccccc3[nH]2)cc(C(=O)c2cccs2)nn1-c1ccccc1	nt	i	i	i	i	nt	nt
Cc1c(NC(=S)N/N=C\c2ccccc2O)c(=O)n(-c2ccccc2)n1C	34	nt	i	66	i	i	i
O=C(CNC(=O)c1ccccc1)N/N=C/c1cc(Br)ccc1O	i	i	i	i	i	nt	nt
C[C@H](CO)N1C[C@H](C)[C@H](CN(C)Cc2ccccc2)Oc2ncc(C#CC3(O)CCCC3)cc2C1=O	nt	nt	nt	i	nt	nt	nt
CCCn1c(O)c(N=NC(=O)c2ccco2)c2ccccc21	20.9	i	i	i	i	i	i
N#CCC[C@@H]1CC[C@]2(CCCN(Cc3ccc(Br)cc3)C2)O1	22	nt	nt	nt	nt	i	i
Cc1cnc(NC(=O)CSc2nnc(C)n2N)s1	22	i	i	i	i	i	i
O=C(CSc1cccc2cccnc12)N/N=C/c1ccc(O)cc1	i	i	i	i	i	nt	nt
CCN(C(=O)COC(=O)CCCc1nc2ccccc2s1)c1c(N)n(Cc2ccccc2)c(=O)[nH]c1=O	i	i	i	i	i	nt	nt
CCc1ccccc1NC(=S)NC1CC2CCC(C1)N2Cc1ccco1 (configuration not stated)	21	i	i	i	i	i	i
C[C@@H]1CN([C@@H](C)CO)C(=O)c2cc(C#Cc3ccccc3F)cnc2O[C@H]1CN(C)C(=O)c1ccc2c(c1)OCO2	nt	nt	nt	i	nt	nt	nt

Compound activity as filed in PubChem BioAssay.
